Molecules are shown by their SMILES. Records with an inconclusive call do not appear. A number with no mark means an inactive call. Active and inactive are the calls of the source. Calls follow the shape of the dose curve; as a rule, active = well fitted cell-killing curve with a large enough effect; inconclusive = small, poorly fitted or top-dose-only effect, or effect the other way; inactive = no such curve, though single readings can be large or run the other way.

The results in this text go back to PubChem BioAssay (NCATS).
Potency is read from the fitted curve at half-maximal effect.

A short description of this experiment: Viability qHTS for spleen associated tyrosine kinase inhibitor (SYKi) drug resistant MV4-11 cells (AID 1963824). Also: nearly all actives have a fitted effect of over 35% in size. Particulars: SYKi-resistant MV4-11 viability, CellTiter-Glo, 72 h; series mostly up to 45 µM. The gist of the method:
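CellTiter-Glo luminescence, read 10 min after reagent addition, reports viability after a 72 hr compound exposure. Cells are an MV4-11 line made resistant to SYK inhibition, seeded at 500 per well onto compound-containing plates.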
For orientation: Quantitative high-throughput screening tests each substance at several concentrations.
Regarding `CC(F)(F)CN1CCOc2c(nn(-c3ccccc3Cl)c2-c2ccc(Cl)cc2)C1=O`, the Potency is 20.6 µM (active).
Still for that read-out and setting: in the case of `COc1cc2nc(N3CCC(N4CCCCC4)CC3)nc(NC3CCCCCC3)c2cc1OC` it was 1.03 µM (active); in that of `COc1ccc(N2CCOCC2)c2sc(NC(=O)N3CCC(C)(O)CC3)nc12`, “inactive”.
On the same count and under the same terms, the same measure for `N[C@H]1Cc2ccccc2N(O)C1=O`: “inactive”.
Consider `CCCCCCc1cccc(NC(=O)[C@H](N)CCP(=O)(O)O)c1`, for which the viability, % of control is 99.2% [at 9.25 µM].
Same read-out and setting: the same measure for `COC1CC(OC2CCC3(C)C(=CCC4C3CCC3(C)C(C(C)O)CCC43O)C2)OC(C)C1OC1OC(C)C(OC2OC(COC3OC(COC4OC(CO)C(O)C(O)C4O)C(O)C(O)C3O)C(O)C(O)C2O)C(OC)C1O` (stereo not given): 97.1% [at 9.25 µM].
As to `C=C(C)[C@H]1CC[C@]2(C(=O)O)CC[C@]3(C)C(CCC4[C@@]5(C)CCC(=O)C(C)(C)C5CC[C@]43C)C12` (stereo not given in full), the Potency was 1.42 µM (active).
Same read-out and setting: the same measure for `CCOc1ccc(-n2c(C(C)N(Cc3cccnc3)C(=O)Cc3ccc(F)c(C(F)(F)F)c3)nc3ncccc3c2=O)cc1` (stereo not given): 16.4 µM (active); for `C=C1C(=O)O[C@@H]2C[C@]3(C)[C@@H](CCC(C)=O)[C@@H]3C[C@H]12`: 18.4 µM (active).
Consider `Cc1c(C(=O)NCc2cccnc2)nn(-c2ccc(Cl)cc2Cl)c1-c1ccc(Cl)cc1`, for which the Potency entry is “inactive”.
The same measure, in the same setting: in the case of `CC(C)CC(=O)OC1OC=C(CO[C@@H]2O[C@H](CO)[C@@H](O)[C@H](O)[C@H]2O)C2CC(O)C(O)(CO)C12` (stereo not given in full) it was “inactive”; in that of `CCc1ccc(N(CC(C)C)S(=O)(=O)c2ccc(OCC3CCOCC3)c(CO)c2)cc1`, 18.6 µM (active).
Still for that read-out and setting: in the case of `Nc1nc2c(ncn2[C@@H]2O[C@H](CO)[C@@H](O)[C@H]2O)c(=O)[nH]1` it was “inactive”.
On to `CC(O)C(O)/C=C/C=C/C(=O)O[C@@H]1C=C2COC(=O)[C@]2(O)[C@@]2(C)CCCC(C)(C)C12` (stereo not given in full), for which the Potency entry was “inactive”.
Regarding `C=C1C2=CC(O)C(C)C1(C)CC/C(C)=C/CCC1(C)OC1C2=O` (stereo not given), the Potency is 10.1 µM (active).
As to `COC1C(=O)CCC2(CO2)C1(O)C1(C)OC1CC=C(C)C` (stereo not given), the Potency result is “inactive”.
Still for that read-out and setting: in the case of `CC1=C[C@@H]2[C@H]3[C@@H]4O[C@@](C)(CC[C@H]4O)[C@H]3CC(=O)[C@]23C(=O)N[C@@H](CC(C)C)[C@@H]3[C@@H]1C` it was 8.05 µM (active); in that of `N#CC(CCCN1CCC(O)(c2ccc(Cl)cc2)CC1)(c1ccccc1)c1ccccc1`, 5.8 µM (active); in that of `COC1CC/C=C(\C)C(=O)Nc2cc(O)cc(c2)CC(C)CC(OC)C(O)C(C)/C=C(\C)C1OC(N)=O` (stereo not given), 0.632 µM (active).
On the same count and under the same terms, the same measure for `COc1cc(C[C@H]2C(=O)OC[C@@H]2Cc2ccc(OC)c(OC)c2)ccc1O`: 0.255 µM (active); for `O=C1OC(c2ccc(O)cc2)(c2ccc(O)cc2)c2ccccc21`: 18.8 µM (active).
As for `CN1CCN(C(=O)c2cc3cc(Cl)ccc3[nH]2)CC1`, the Potency is 8.2 µM (active).
Same read-out and setting: the same measure for `C=C1C(=O)OC2CC(C)C(CCC(C)O)=CCC12` (stereo not given): 7.31 µM (active); for `CCC/C=C/C(=O)O[C@H]1CC(C)(C)CC2[C@@]13[C@H](O)C[C@]1(C)[C@@]2(CCC2[C@@]4(C)CC[C@H](O[C@@H]5O[C@H](C(=O)O)[C@@H](O)[C@H](O[C@@H]6O[C@H](CO)[C@H](O)[C@H](O)[C@H]6O[C@@H]6O[C@@H](C)[C@H](O)[C@@H](O)[C@H]6O[C@@H]6OC[C@](O)(CO)[C@H]6O)[C@H]5O[C@@H]5O[C@H](CO)[C@H](O)[C@H](O)[C@H]5O)C(C)(C)C4CC[C@]21C)O[C@H]3O` (stereo not given in full): 2.75 µM (active); for `CC1=C2CC3OC3(C)CCC3OC3(C)CC2OC1=O` (stereo not given): 3.66 µM (active).
With `CC(C)(OC1OC(CO)C(O)C(O)C1O)C1CCC(O)(CO)C2CC(=O)C(C)(O)C2C1` (stereo not given), the Potency result is “inactive”.
In the case of `CC(C)=C/C=C\[C@H](C)[C@H]1CC[C@]2(C)C[C@@H]3C(C)=CC(=O)C3/C(CO)=C\C[C@@H]12` (stereo not given in full), the Potency was 14.3 µM (active).
On the same count and under the same terms, the same measure for `CN1CCC(c2cn(C)c3ccc(OS(=O)(=O)c4c(F)cccc4F)cc23)CC1`: 14.6 µM (active); for `O=C(c1cn(Cc2cncn2Cc2ccc(Br)cc2)cc1-c1cccc2ccccc12)N1CCOCC1`: 1.64 µM (active).
The same measure, in the same setting: in the case of `COc1c(C)c2c(c(O)c1C/C=C(\C)CC/C=C(\C)CCC(=O)O)C(=O)OC2` it was “inactive”.
The same measure, in the same setting: in the case of `CCN(CC)CCNc1ccc2ncn3c4ccc(O)cc4c(=O)c1c23` it was 0.291 µM (active).
As for `C/C=C/C=C/C(=O)OC1CC/C=C/C(O)C(O)C(CCC)OC1=O` (stereo not given), the Potency entry is “inactive”.
The same measure, in the same setting: in the case of `CCCCCCCCCCC(O)C1C=CC2C(=O)N(c3ccccc3)C(=O)C2N1Nc1ccc([N+](=O)[O-])cc1` (stereo not given) it was 11.6 µM (active).
The same measure, in the same setting: the same measure for `C#Cc1cccc(Nc2ncnc3cc(OC)c(OC)cc23)c1`: 1.64 µM (active).
On the same count and under the same terms, the same measure for `CNc1nc(-c2ccc3c(N)n[nH]c3c2)cc(N2C[C@@H](C(=O)NC3CCCCC3)CC[C@H]2C)n1`: 5.9 µM (active).
In the case of `c1ccc(Nc2nc3c(s2)CCCc2[nH]ncc2-3)nc1`, the Potency is 14.6 µM (active).
On the same count and under the same terms, the same measure for `CC(=O)[C@@H]1CC[C@]2(C(=O)O)CC[C@]3(C)C(CCC4[C@@]5(C)CC[C@H](O)C(C)(C)C5CC[C@]43C)C12` (stereo not given in full): 7.09 µM (active); for `CN(C)c1ccc2c(c1)OC(N)=C(C#N)C2c1cccc(C(F)(F)F)c1` (stereo not given): 0.184 µM (active); for `Nc1nc2c(c(=O)[nH]1)N1CN(c3ccc(C(=O)N[C@@H](CCC(=O)O)C(=O)O)cc3)CC1CN2` (stereo not given in full): 0.833 µM (active).
On the same count and under the same terms, the same measure for `COc1cc(/C=C/C(=O)OC[C@H]2O[C@@](CO)(O[C@H]3O[C@H](CO)[C@@H](O)[C@H](O)[C@H]3O)[C@@H](OC(=O)/C=C/c3ccc(O)c(OC)c3)[C@@H]2O)ccc1O`: “inactive”.
